Data from PubChem BioAssay AID488839 (Broad Institute, 2010).
Among all 330,000 compounds or so, about 35 (0.01%) were called active.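 The calls were made as follows: active = highest replicate inhibition of at least 50% and at least 75% of replicates reaching 50%; inconclusive = only one of the two criteria met; inactive = both criteria failed.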 Only a sample is shown.

These compounds were tested against Cyclin-dependent kinase 5 (Homo sapiens) + Cyclin-dependent kinase 5 activator 1 (Homo sapiens) (UniProt Q00535+Q15078) (assay: CDK5/p35 phosphotransfer blockade – biochemical, single concentration, primary screen (AID 488839;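 also: plate controls were DMSO neutral control for no effect and GW8510 at 10 µM for full effect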)). Conditions: Recombinant CDK5/p35, ADP-Glo luminescence, 60 min; at 10 µM; active compounds read high.
Sequence of Cyclin-dependent kinase 5 (Homo sapiens) + Cyclin-dependent kinase 5 activator 1 (Homo sapiens) (Q00535 whole entry, looked up): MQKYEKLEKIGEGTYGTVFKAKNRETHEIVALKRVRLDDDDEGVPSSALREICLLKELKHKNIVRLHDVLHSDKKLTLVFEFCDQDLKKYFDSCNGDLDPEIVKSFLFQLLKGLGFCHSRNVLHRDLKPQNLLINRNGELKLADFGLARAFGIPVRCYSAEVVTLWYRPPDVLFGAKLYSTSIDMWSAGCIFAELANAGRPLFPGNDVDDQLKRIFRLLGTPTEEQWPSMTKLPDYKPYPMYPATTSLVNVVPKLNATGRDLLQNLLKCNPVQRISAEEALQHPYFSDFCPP
Sequence of Cyclin-dependent kinase 5 (Homo sapiens) + Cyclin-dependent kinase 5 activator 1 (Homo sapiens) (Q15078 whole entry, looked up): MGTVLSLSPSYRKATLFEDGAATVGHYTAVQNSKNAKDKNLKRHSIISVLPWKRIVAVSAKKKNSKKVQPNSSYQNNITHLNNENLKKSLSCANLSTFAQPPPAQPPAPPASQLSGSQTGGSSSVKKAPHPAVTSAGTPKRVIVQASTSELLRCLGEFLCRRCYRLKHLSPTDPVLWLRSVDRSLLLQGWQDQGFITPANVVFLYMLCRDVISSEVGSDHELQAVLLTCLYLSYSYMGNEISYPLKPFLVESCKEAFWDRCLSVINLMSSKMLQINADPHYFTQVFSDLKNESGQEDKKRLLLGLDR

inhibition, inactive:
COc1ccc(-c2csc3nc(-c4ccccc4F)oc(=O)c23)cc1OC -0.745%, CCCN1CNC(=S)N(CCc2ccccc2)C1 0.897%, OCc1n[nH]c(CO)n1 -0.355%, CC(C)COC(=O)n1c(=O)oc2ccc(S(=O)(=O)N3CCCCC3)cc21 -6.42%, COc1ccc(NC(=O)CC2C(=O)NC3CCCCC3N2C(=O)c2ccc(F)cc2)cc1 (stereo unspecified) 0.318%, CN(CC(=O)Nc1ccc(F)cc1)CC(=O)N1CCCCC1 1.08%, Cc1coc2c(O)cc3c(c12)OC1(N2CCCCC2)C(=O)NCCCC31 (stereo unspecified) -0.717%, CCCCN1C(=O)C(C)=C(C)C1OCCc1ccc(OC)c(OC)c1 (stereo unspecified) 1.7%, N/C(=N\OC(=O)Nc1ccccc1)c1ccno1 -1.08%, Cc1c2cnn(-c3ccccc3)c(=O)c2c(C)n1CCCC(=O)N1CCN(C)CC1 0.518%, COc1ccccc1NC(=O)CSc1nnc(-c2ccoc2C)n1CCc1ccccc1 -0.569%, COc1ccccc1NC(=O)c1ccc(N2CC3CC(C2)c2cccc(=O)n2C3)c(NC(=O)c2cccnc2)c1 (stereo unspecified) -1.98%, CC1C(C)N(C(=O)CCl)c2ccccc2N1C(=O)CCl (stereo unspecified) 1.01%, C[C@H](NC(=O)C1CC(=O)N(c2ccc3c(c2)OCO3)C1)C(=O)NCc1ccco1 (stereo partly specified) -0.436%, CCc1n[nH]c(=S)n1/N=C/c1c[nH]c2ccc(Br)cc12 2.39%, COC(=O)Cc1ccc(OCC(=O)NC2CCCC2)cc1 0.995%, O=C(Nc1c2c(nn1-c1ccc(F)cc1)CS(=O)C2)C12CC3CC(CC(C3)C1)C2 (stereo unspecified) -0.258%, Cc1cccc(C(=O)NCc2nnc(SC(C)C(=O)Nc3nnc(C)s3)n2C)c1 (stereo unspecified) 1.14%, COc1ccc(Cl)cc1NC(=O)COC(=O)C(CC(C)C)N1C(=O)C2CC=CCC2C1=O (stereo unspecified) -0.94%, CCOC(=O)c1ccc2[nH]c(C)c(CN3CCN(C)CC3)c(=O)c2c1 -4.67%, COc1ccc(OC)c(NC(=O)CN(Cc2ccc(Cl)cc2)S(C)(=O)=O)c1 0.423%, O=C(CSc1nnc(SCc2ccc(Cl)cc2)s1)N/N=C/c1ccccc1Cl -1.05%, O=S(=O)(NCCSc1ccccn1)c1ccc(Cl)cc1 0.39%, O=C(C1CCN(C2CCN(Cc3ccc4cc(F)ccc4n3)CC2)CC1)N1CCCC1 0.175%, COc1ccc(C(=O)Cn2nnc(-c3ccc(N4CCOCC4)cc3)n2)cc1OC -3.2%, COC(=O)c1c(NC(=O)c2c(Cl)cnn2C)sc(C)c1C -2.29%, O=c1[nH]c2ccc(S(=O)(=O)N3CCCC3)cc2[nH]1 -0.663%, CCOc1ccc(OCCSc2nc3ccccc3n2CC(=O)O)cc1 0.306%, Cc1nc(-c2nnc(SCC(=O)Nc3cc(C(F)(F)F)cc(C(F)(F)F)c3)n2C)cs1 -0.227%, CCCCCCCC(=O)OC(CN1CCCCCC1)CN1CCCC1=O (stereo unspecified) 0.855%, CC(CC(=O)Nc1ccc(F)cc1F)S(=O)(=O)c1ccc2c(c1)NC(=O)CO2 (stereo unspecified) 0.798%, COc1ccccc1NC(=O)C1CCCN(c2cc(C)nc3ncnn23)C1 (stereo unspecified) 0.792%, Cc1cccc(C)c1NC(=O)CNC(=O)C1CCCC1 0.783%, Cc1ccc(Nc2cc(=O)n(C3CCCCC3)c(=O)[nH]2)cc1C -0.561%, CC(C)NC(=O)COCc1cc(-c2ccc3c(c2)OCO3)on1 -3.05%, CC(=O)Nc1ccc(OC(=O)COc2ccc(Br)cc2)cc1 -1.45%, CCCNC(=O)c1c(Cl)cnn1-c1ccc(C)cc1 -0.745%, Cc1noc(C)c1NC(=O)Nc1ccc2c(c1)C(=O)N([C@H](C)CO)C[C@H](C)[C@@H](CN(C)S(=O)(=O)c1cn(C)cn1)O2 0.62%, O=C(CCc1nnc2ccc(NCc3ccco3)nn12)Nc1cc(F)ccc1F 0.605%, O=C(O)Cn1c(Cc2ccccc2)nc2ccccc21 -0.592%, COc1ccc(C2OC(=O)CC2C(=O)NC(C)C)cc1 (stereo unspecified) -11.3%, O=C(CC1Nc2ccccc2NC1=O)Nc1ccccc1 (stereo unspecified) 1.13%, CCCCCCSc1ccc([C@@H]2[C@@H]3C(=O)N(CC)C(=O)[C@@H]3[C@]3(C(=O)OC)CCCCN23)cc1OC -6.06%, Cc1ccccc1NS(=O)(=O)CCCCC(Cl)(Cl)Cl -0.0868%, O=C(COc1coc(CN2CCN(c3ccccc3F)CC2)cc1=O)N1CCc2ccccc21 0.232%, COc1ccc(Cl)cc1NC(=O)CN(C)CC(=O)Nc1ccc2c(c1)OCO2 1.26%, O=Cc1c(N2CCN(c3cccc(Cl)c3)CC2)nc2ccccn2c1=O -1.83%, CN1CCN(S(=O)(=O)c2ccc(N3CCN(S(=O)(=O)c4cccs4)CC3)nc2)CC1 -0.333%, CCC(C)c1ccccc1N1CC(C(=O)N2CCN(S(=O)(=O)c3ccc(F)cc3)CC2)CC1=O (stereo unspecified) 0.723%, CC(C)[C@H](NC(=O)N1CCn2c1nc1ccccc12)C(=O)NC1CC1 2.48%, COc1cc(C(=O)N2CCN(S(=O)(=O)c3ccc(C(C)C)cc3)CC2)ccc1OCC(=O)N1CCOCC1 -0.998%, Cc1cccc(NC(=O)c2ccc(OCC(=O)NCc3ccccc3)cc2)c1C 0.801%, Cc1nc2c(-c3ccc(F)cc3)c(C)nn2c(C)c1CCC(=O)NCc1ccco1 -0.00338%, CCc1ccc(C(=O)CSc2nnc(C)c(=O)[nH]2)cc1 -0.74%, Cc1cc(C)cc(Oc2nc3c(C)cccn3c(=O)c2/C=C(\C#N)C(=O)NC2CCS(=O)(=O)C2)c1 (stereo unspecified) 0.399%, CC(C)[C@H](NC(=O)N1CCn2c1nc1ccccc12)C(=O)NCCc1ccccc1 1.82%, COC(=O)c1ccccc1NC(=O)C1CCN(S(=O)(=O)c2cc(OC)ccc2OC)CC1 0.427%, N#Cc1ccc(C(=O)Nc2nc(-c3cccs3)c(C(=O)C(F)(F)F)s2)cc1 -1.16%, O=C(Cn1nc(Cc2cccnc2)c2ccccc2c1=O)NCC1CCCO1 (stereo unspecified) -0.846%, CCOC(=O)Cc1c(C)nc2c(C#N)c(C)nn2c1C -2.18%, CC(C)CCN(C(=O)c1csnn1)C(C(=O)NC1CCCC1)c1ccccc1 (stereo unspecified) 0.702%, COCc1c(N)c(C)nc(Cl)c1C#N 11.1%, O=C(Cn1nc(C(=O)O)c2ccccc2c1=O)Nc1ccc(F)cc1 0.796%, CCC(C)(C)NC(=O)C(c1ccc(OC)cc1)N(C(=O)CCC(=O)Nc1cc(C)on1)c1ccc(OC)cc1OC (stereo unspecified) -0.155%, CCSc1ccccc1C(=O)NCc1ccc(OC)cc1 0.696%, COc1ccc(OC)c(/C(C)=N\NC(=O)c2cc3cc(Cl)ccc3n2C)c1 0.107%, CS(=O)(=O)N(CC(=O)N1CCCCCC1)c1cccc(Cl)c1Cl 0.703%, CCOc1ccc(C(=O)NC2CCN(CC(=O)NCc3cccs3)CC2)cc1 1.1%, CC(C)CCNC(=O)C1CCCN(S(=O)(=O)c2ccc(F)cc2)C1 (stereo unspecified) -0.29%, COc1ccc(-c2nc3n(c(=O)c2C#N)CCS3)c(OC)c1 0.425%, CC(Sc1nnnn1C)C(=O)NC(=O)NC1CCCCC1 (stereo unspecified) -1.1%, CCc1c(C)nc2c(-c3ccccc3)c(C)nn2c1Nc1ccc(NC(C)=O)cc1 0.169%, CCN(C(=O)COC(=O)c1ccccc1O)c1cccc2ccccc12 -1.97%, COc1cccc(CC2(CO)CCCN(Cc3ccc(OC(F)F)cc3)C2)c1 (stereo unspecified) 0.552%, Cc1ccc(C2SCC(=O)N2c2ccccc2)cc1 (stereo unspecified) 0.449%, COC(=O)Nc1ncc(CN2C(=O)c3ccccc3C2=O)s1 0.873%, CCC(C)NC(=O)Cn1nc(C(F)(F)F)c2c1CCC2 (stereo unspecified) -1.07%, Cc1ccc(C)c(NS(=O)(=O)c2cc(Br)cnc2N)c1 -0.401%, CSCCC(NS(=O)(=O)c1ccccc1F)C(=O)N1CC=C(c2ccccc2)CC1 (stereo unspecified) 0.0413%, CCCCCCCC[n+]1cccc(C(=O)N2c3c(nc(N)[nH]c3=O)NC(C)C2C)c1 (stereo unspecified) -4.49%, CC(OC(=O)Cc1ccc(F)cc1)C(=O)N1CCc2ccccc21 (stereo unspecified) -7.94%, O=C(O)/C(=C/c1cccnc1)NC(=O)c1ccccc1 1.62%, O=C(O)CN1C(=O)CC(Cc2ccccc2)C1=O (stereo unspecified) -1.35%, CC(Nc1ccccc1)c1cccnc1 (stereo unspecified) -1.25%, Cc1nc2nc(COc3ccccc3)[nH]n2c(=O)c1Cc1ccccc1 -2%, Cc1csc(OCC(=O)Nc2ccc(C)c(C)c2)n1 -0.147%, CCS(=O)(=O)c1ccc(C(=O)NC)c(Cl)c1Cl -2.96%, CCc1cccc(C)c1N(C(=O)Cn1c(CO)nc2ccccc21)C(C)COC (stereo unspecified) -0.226%, O=c1c2ccccc2ccc2ccc(P(=O)(O)O)cc12 1.94%, CCC(C)N(C(=O)Cn1nc(C)c([N+](=O)[O-])c1C)C1CCS(=O)(=O)C1 (stereo unspecified) -0.0593%, Cc1c(CCO)c(=O)[nH]n1C(=O)c1c(F)cccc1F 0.283%
